Assay outcomes as filed in PubChem.
Only a selection was taken, and hits are over-represented in it overall.
HT1080NT lethal – kills 2HG-producing HT-1080-NT fibrosarcoma cells. 1.6% of 360,000 active. Potency, µM (titrated, usually from 46.1 µM), without a hit: at the highest dose activity, negative = less viability, usual class: cytotoxic. AID 686970. HT-1080-NT fibrosarcoma viability, CellTiter-Glo ATP luminescence, 48 h;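 also: NT is the 2HG producing partner of a matched IDH1 knockdown line; potency is read from the fitted curve at half-maximal effect; 0% = DMSO-treated cells and -100% = media-only wells without cells; nearly all actives have a fitted effect of over 55% in size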
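Viability by CellTiter-Glo luminescence after 48 h compound exposure at 37C of HT-1080-NT cells (750/well, RPMI, 5% FBS). % activity scaled between DMSO wells and medium-only wells, then curve-fitted and categorized by curve class.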
DT40 TDP1 no CPT – qHTS for Inhibitors of human tyrosyl-DNA phosphodiesterase 1 (TDP1): qHTS in cells in absence of CPT | AID 686978, 2013 | 15% of 420,000 active | DT40 Tdp1-/- hTDP1 cells, no CPT, ATP luminescence, 48 h | Potency, µM (top dose mostly 46.2 µM), inactives show at the highest dose activity change, negative = growth inhibition, most hits filed as inhibitors; also: potency is read from the fitted curve at half-maximal effect; nearly all actives have a fitted effect of over 55% in size
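DT40 Tdp1-/-;hTDP1 cells, no CPT (DMSO vehicle only), 400 cells/well; compounds pin-transferred; ≥48 hr, 37 °C; CellTiter-Glo 30 min RT dark, luminescence read.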
12-LOX inh – ALOX12 (human) lipoxygenase inhibition. purified 12hLO, xylenol orange hydroperoxide absorbance. Potency, µM (doses to about 108 µM), for the others: at the top dose activity change, negative = inhibition, usual class: inhibitors. 1.1% of 580,000 active; also: potency is read from the fitted curve at half-maximal effect
Target sequence (P18054 whole entry, looked up): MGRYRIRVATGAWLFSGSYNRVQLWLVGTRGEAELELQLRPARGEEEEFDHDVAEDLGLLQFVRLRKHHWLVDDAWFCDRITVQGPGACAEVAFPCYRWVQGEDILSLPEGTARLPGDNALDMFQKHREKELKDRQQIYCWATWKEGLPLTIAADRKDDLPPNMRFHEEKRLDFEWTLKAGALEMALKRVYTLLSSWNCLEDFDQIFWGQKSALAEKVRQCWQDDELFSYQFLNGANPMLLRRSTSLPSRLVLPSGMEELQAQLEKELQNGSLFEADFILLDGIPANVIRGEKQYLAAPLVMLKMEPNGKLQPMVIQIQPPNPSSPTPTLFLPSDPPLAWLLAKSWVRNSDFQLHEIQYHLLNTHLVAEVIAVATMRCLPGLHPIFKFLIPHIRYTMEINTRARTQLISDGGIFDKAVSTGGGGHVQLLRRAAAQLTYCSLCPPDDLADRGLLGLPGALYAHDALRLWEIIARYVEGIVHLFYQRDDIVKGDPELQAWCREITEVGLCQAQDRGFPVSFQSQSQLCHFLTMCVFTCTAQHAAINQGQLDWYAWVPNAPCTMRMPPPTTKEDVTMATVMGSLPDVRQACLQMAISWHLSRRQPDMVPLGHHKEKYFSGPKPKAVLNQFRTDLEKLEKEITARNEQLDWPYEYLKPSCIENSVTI
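Hydroperoxide product was detected by ferrous iron/xylenol orange as the 573 to 405 nm absorbance ratio. Arachidonic acid at 40 uM (final) was turned over for 30 min at room temperature by 150 nM human 12hLO, pH 7.0 Hepes buffer, after 15 min compound preincubation.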
HT1080 IDH1KD tx – kills HT-1080 cells with IDH1 knockdown. HT-1080 IDH1 knockdown viability, ATP luminescence, 48 h. Potency, µM (titrated, usually from 46.1 µM), without a hit: at the highest dose activity, negative = toxicity, actives largely listed as cytotoxic. 2% of 360,000 active. AID 686971;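 also: potency is read from the fitted curve at half-maximal effect; 0% = DMSO wells and -100% = cell-free medium wells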
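In this qHTS, HT-1080 cells depleted of IDH1 are exposed for 48 h at 37 °C to compound titrations. Toxicity is scored from CellTiter-Glo luminescence, with DMSO as full viability and medium alone as none.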
IL-1B inflam inh – inflammasome signaling inhibition, IL-1 beta readout; activity change, % at 57.5 µM; THP-1 LPS/ATP IL-1B secretion, AlphaLISA, 16 h; active compounds read low; 4.7% of 360,000 active; in the data active = activity change below about -50%; inconclusive = mostly about -30% to -49%
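THP-1 cells pretreated 1 hr with compounds (up to 57.5 uM final), then stimulated with LPS (250 ng/mL final) plus ATP (1.25 mM final); secreted IL-1B measured by AlphaLISA after 16 hr, decreased signal indicating inhibition.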
TDP1 cell CPT – DT40-hTDP1 cell growth loss with CPT; AID 686979; chicken DT40 Tdp1-/-;hTDP1 cells + 20 nM CPT, ATP luminescence, 48 h; Potency, µM (doses to about 46.2 µM), for inactives: top-dose activity change, negative = growth inhibition, actives largely listed as inhibitors; 12% of 420,000 active; also: potency is read from the fitted curve at half-maximal effect; nearly all actives have a fitted effect of over 55% in size
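Chicken DT40 Tdp1-/- cells complemented with human TDP1, 400 cells/well, exposed to compounds plus 20 nM camptothecin for at least 48 h at 37 C; viability read as ATP content by CellTiter-Glo luminescence.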
* hit, by the source's call; ? = inconclusive; · = not tested or not shown; [ ] = remark or other dose. Unless noted, calls follow the shape of the dose curve; as a rule, active = well fitted curve in the direction sought with a large enough effect; inconclusive = small, poorly fitted or top-dose-only effect, or another doubt; inactive = no such curve, though single readings can be large; an effect the other way counts as inactive or inconclusive. Unless noted, % is scaled to controls: 0 for no effect and ±100 for the full control effect.

SMILES | HT1080NT lethal | DT40 TDP1 no CPT | 12-LOX inh | HT1080 IDH1KD tx | IL-1B inflam inh | TDP1 cell CPT
Cc1ccc(CNC(=O)CSc2nc3ccccc3nc2Cc2ccc(C)cc2)cc1 | · | ? | -23% | · | · | ?
CCOC(=O)c1ccc(NC(=O)c2ccc3c(c2)c(C)c(C)n3Cc2ccc(F)cc2)cc1 | · | 8.2µM* | -9% | · | · | 9.2µM*
COc1ccccc1N1CCN(c2ncccc2CNC(=O)C2CCCO2)CC1 (stereo unspecified) | · | · | -2% | · | · | ·
CSc1ccccc1NC(=O)c1ccc(F)cc1F | · | · | 8% | · | · | ·
COc1cc2c(cc1NC(=O)CN1C(=O)NC3(CCc4ccccc43)C1=O)oc1ccccc12 (stereo unspecified) | 23µM* | ? | -5% | 15µM* | -17 | ?
Cc1ccc2c(Sc3ccccc3)c(C(=O)NCc3ccccc3F)[nH]c2c1 | · | ? | -15% | · | · | 9.2µM*
CCN(CC)S(=O)(=O)c1nnc(NC(=O)COc2cccc(C)c2)s1 | · | -6% | -8% | · | · | -15%
O=C(Cc1ccc(Cl)cc1)N/N=C1\CCCc2ccccc21 | 4% | 23µM* | 22% | -4% | 20 | ?
CCCN1C(=O)c2cc(C(=O)Nc3ccc(OC)c(OC)c3)ccc2C1Nc1ccc(OC)c(OC)c1 (stereo unspecified) | -4% | ? | -4% | -1% | 23 | -27%
O=C(Nc1ccncc1)c1ccc(Cl)c(S(=O)(=O)N2CCc3ccccc32)c1 | ? | 7.3µM* | 1% | ? | ? | 9.2µM*
O=C(OCC(=O)N1CCCC1)c1cnc(Cl)c(Cl)c1 | 5% | -25% | -3% | 10% | ? | -16%
CNS(=O)(=O)c1ccc(NCCc2ccc(S(N)(=O)=O)s2)c([N+](=O)[O-])c1 | · | · | 18µM* | · | · | ·
CC(=O)Nc1cccc(NC(=O)Nc2ccc(C)c(Cl)c2)c1 | 0% | -22% | -14% | -12% | -15 | -3%
COc1ccc(/C=C/c2ccc3c(c2)C(=O)N2CC[C@H](N)[C@H]2C(=O)N3)cc1 | · | · | 27%[176 µM] | · | · | ·
CC(C)C1=NOC2(CCCN([S+](=O)([O-])c3cccs3)C2)C1 (stereo unspecified) | · | · | 0%[6.33 µM] | · | · | ·
CCn1nc(C(=O)Nc2cccc(S(=O)(=O)N3CCCC3)c2)c2ccccc2c1=O | -20% | ? | 176% | -25% | -15 | ?
Cn1c(-c2ccc([N+](=O)[O-])cc2)nc2ccccc21 | 19% | -20% | 4% | 18% | -18 | 12%
COc1ccc(NC(=O)CCc2ncc(-c3ccccc3)o2)cc1 | · | · | -2% | · | · | ·
Cn1nnnc1SCCCNCc1ccccc1OCc1ccccc1Cl | · | 4.6µM* | -1% | · | · | 5.2µM*
COc1ccc(-c2nc3cnccn3c2Nc2ccc(C)cc2)cc1 | -7% | 15µM* | 10%[57.4 µM] | 3% | 89 | 15µM*
CCN(CC)C(=O)/C(=C/c1cn(S(=O)(=O)N(C)C)c2ccccc12)NC(=O)c1ccccc1OC | · | · | -19% | · | · | ·
COc1ccc(NC(=O)CSc2nc3nc(-c4cccs4)cc(C(F)(F)F)c3c(=O)[nH]2)c(OC)c1 | -22% | ? | ? | -24% | 18 | -24%
CC1CCCC(NC(=O)CN2CCN(S(=O)(=O)c3cccs3)CC2)C1C (stereo unspecified) | -3% | 7% | 233% | 0% | 9 | -20%
COc1ccc(Cc2c(-c3cccc(Br)c3)nc3c(C)cc(Br)cn23)c(C)c1 | -12% | ? | ? | -1% | 8 | ?
COc1ccc(NC(=O)c2cc(Br)c(Br)s2)cn1 | -10% | ? | 13µM* | -12% | -53* | 0%
CCOC(=O)c1c(-c2cccs2)csc1NC(=O)c1ccco1 | 17% | -11% | -12% | 17% | 1 | 6%
CN1C(=O)[C@H]2[C@@H](c3ccc(C(F)(F)F)cc3)N[C@]3(CCCN(Cc4ccc(F)cc4)C3=O)[C@H]2C1=O | -18% | 7.3µM* | ? | -10% | 14 | 9.2µM*
